Screening data from PubChem.
Giardia FBPA inh: qHTS Assay for Inhibitors of Fructose-1,6-bisphosphate Aldolase from Giardia Lamblia; 0.71% of 290,000 active; Potency, µM (top dose mostly 59.6 µM), inactives show at the highest dose activity, negative = inhibition, hits mostly inhibitors; A8B2U2; purified Giardia FBPA; note: potency is the fitted concentration of half-maximal effect; % is set by controls: 0 for no effect and ±100 for the full control effect; nearly all actives have a fitted effect of over 55% in size
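40 nM FBPA preincubated 10 min at RT with compound (up to 57.5 uM final), then substrate plus GAPDH/TPI/NAD/arsenate coupling and diaphorase/resazurin added. Fluorescence read after 20 min at RT, 525/598 nm.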
Sm TGR block: qHTS Assay for the Inhibitors of Schistosoma Mansoni Peroxiredoxins | purified TGR, DTNB reduction, TNB absorbance 405 nm | Potency, µM (titrated, usually from 114 µM), for the others: at the highest dose activity change, negative = inhibition, hits mostly inhibitors | Schistosoma mansoni thioredoxin glutathione reductase (TGR), Q962Y6 | 3% of 360,000 active; note: potency is the fitted concentration of half-maximal effect; % is set by controls: 0 for no effect and ±100 for the full control effect; nearly all actives have a fitted effect of over 60% in size
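First, TGR (20 nM dispensed) and NADPH were mixed with compound. Second, a 15 min room-temperature incubation followed. Third, further NADPH and then DTNB were added to start the reaction. Finally, TNB absorbance was monitored kinetically.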
LmPK inhibitor: qHTS Assay for Inhibitors of Leishmania Mexicana Pyruvate Kinase (LmPK); Q27686; purified LmPK, Kinase-Glo ATP luminescence, 1 h; Potency, µM (doses to about 57.5 µM), inactives show at the highest dose activity change, negative = inhibition, actives largely listed as inhibitors; 0.37% of 290,000 active; AID 1721, 2009; note: potency is the fitted concentration of half-maximal effect; % is set by controls: 0 for no effect and ±100 for the full control effect
Target sequence (Q27686 whole entry, looked up): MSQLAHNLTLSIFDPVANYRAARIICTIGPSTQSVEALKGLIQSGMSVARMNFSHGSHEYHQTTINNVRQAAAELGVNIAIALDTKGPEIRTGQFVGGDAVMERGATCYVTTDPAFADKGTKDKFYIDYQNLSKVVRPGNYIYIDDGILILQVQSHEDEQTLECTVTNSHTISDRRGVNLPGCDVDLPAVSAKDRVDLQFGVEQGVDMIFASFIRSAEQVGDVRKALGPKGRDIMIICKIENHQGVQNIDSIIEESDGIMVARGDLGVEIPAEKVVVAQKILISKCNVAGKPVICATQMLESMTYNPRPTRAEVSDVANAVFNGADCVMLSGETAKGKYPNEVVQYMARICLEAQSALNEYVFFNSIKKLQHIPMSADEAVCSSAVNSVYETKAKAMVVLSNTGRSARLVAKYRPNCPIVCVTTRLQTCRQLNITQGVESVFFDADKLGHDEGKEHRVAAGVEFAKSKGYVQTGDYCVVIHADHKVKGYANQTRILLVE
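Purified LmPK (0.1 nM) converted ADP (0.1 mM) to ATP with PEP (0.5 mM) in imidazole buffer pH 7.2 with KCl and MgCl2, 1 h at room temperature. ATP was read by Kinase-Glo luminescence; data normalized to uninhibited and no-enzyme controls.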
CHX counter: Cycloheximide Counterscreen for Small Molecule Inhibitors of Shiga Toxin. cell reporter, cycloheximide protein synthesis inhibition counterscreen. max response, %. 12% of 300,000 active. AID 2314, 2010; in the data active = max response mostly above about 13%, no sharp cut-off; inactive = mostly below about 14%; note: read at 38.3 µM for the half of the compounds with a filed dose; 0% is about no effect
Tb PYK inh: qHTS of Trypanosoma Brucei Inhibitors; 0.12% of 410,000 active; TbPYK enzyme, Kinase-Glo Plus ATP luminescence, 45 min; AID 624173, 2012; pyruvate kinase (Trypanosoma brucei), Q57TT1; Potency, µM (titrated, usually from 76.8 µM), inactives show at the highest dose activity, negative = inhibition, hits mostly inhibitors; note: potency is the fitted concentration of half-maximal effect; % is set by controls: 0 for no effect and ±100 for the full control effect; nearly all actives have a fitted effect of over 50% in size
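Luminescent Kinase-Glo Plus end-point after 45 min room-temperature reaction of T. brucei pyruvate kinase started with 130 uM ADP (final). Buffer TEA 50 mM pH 7.2 with KCl, MgCl2, BSA, Tween-20; titration-based qHTS with fitted concentration-effect curves.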
Shiga inhibitor: A qHTS for Small Molecule Inhibitors of Shiga Toxin; Vero cells, Shiga toxin protein synthesis inhibition reporter; inhibition, % at 38.7 µM; 9.2% of 290,000 active; AID 2315, 2010; in the data active = inhibition mostly above about 28%, no sharp cut-off; inactive = mostly below about 43%; note: 0% is about no effect
Active calls of the source: *; ? = inconclusive; nt = not tested or not shown. The full list was thinned out, with hits kept by preference. Unless noted, calls come from the whole dose curve; as a rule, active = well fitted curve in the direction sought with a large enough effect; inconclusive = small, poorly fitted or top-dose-only effect, or another doubt; inactive = no such curve, though single readings can be large; an effect the other way counts as inactive or inconclusive.

SMILES | Giardia FBPA inh | Sm TGR block | LmPK inhibitor | CHX counter | Tb PYK inh | Shiga inhibitor
CCS(=O)(=O)Nc1ccc(C2=NN(S(C)(=O)=O)C(c3cccs3)C2)cc1 (stereo not drawn) | 6% | -10% | 2% | 21* | 0% | 43
COC(=O)c1ccc(NC(=O)c2cc3cc(C)ccc3n2C)cc1 | nt | 1% | nt | nt | 3% | nt
Cc1ccc(SCC(=O)N2N=CCC2c2ccccc2)cc1 (stereo not drawn) | 4% | ? | -1% | 24* | 1% | 67
O=C(c1cc(=O)[nH]c2ccccc12)N1CCc2ccccc2C1 | -6% | 3% | -1% | 0 | -16% | -13
COCC(=O)n1nc(-c2ccc(Cl)cc2)nc1NCc1ccc(F)cc1 | 3% | -15% | -2% | 38* | 3% | 48*
COC(=O)c1c(N)sc(C(=O)N2CCOCC2)c1C | 1% | 10% | -9% | -2 | -3% | -2
COc1ccc(C(=O)/C=C/c2ccccc2)c(O)c1 | 1% | -14% | -4% | 70* | -5% | 54*
O=C(NCCCN1CCOCC1)c1ccc(Cl)cc1 | nt | nt | nt | nt | 7% | nt
CCN(CC)CCNCc1nc2ccccc2c(=O)n1-c1ccc(F)cc1 | -8% | -6% | -5% | -4 | -1% | -6
Cc1cccc(C)c1N1C(=O)CC(N(O)c2ccccc2)C1=O (stereo not drawn) | 0% | 14µM* | -5% | -1 | -11% | 26
CN1CCN(CCCOc2ccc(-c3ccccc3)cc2)CC1 | ? | 0% | 4% | 27* | 3% | 75*
CC(=O)Nc1ccc(NC(=O)c2csnn2)cc1 | nt | -1% | nt | nt | -16% | nt
COc1ccc(NC(=O)N2CCc3ccccc32)cc1 | -26% | -14% | 13µM* | 29* | ? | 38
COc1cccc(-c2nc(CS(=O)CC(=O)N3CCN(c4cccc(C(F)(F)F)c4)CC3)c(C)o2)c1 (stereo not drawn) | nt | ? | nt | nt | -3% | nt
Clc1ccc(N=NN2CCOCC2)cc1 | 6% | 6% | -4% | 42* | -2% | 71*
COc1ccc(S(=O)(=O)n2nc(-c3ccco3)nc2NCc2ccc(OC)c(OC)c2)cc1 | nt | -12% | nt | nt | 2% | nt
COCCN=C1NN=C(c2ccc(NC(C)=O)cc2)CS1 | -5% | 0% | 0% | -3 | -20% | 1
COC(=O)c1ccccc1NC1=C/C(=N\S(=O)(=O)c2cccs2)c2ccccc2C1=O | ? | ? | 18µM* | 28* | -5% | 41
O=C(Nc1ccc(Cl)c(C(F)(F)F)c1)C1Cc2c(-c3ccc4c(c3)OCO4)ccnc2O1 (stereo not drawn) | nt | nt | nt | nt | -1% | nt
Cc1ccc(CCC(=O)Nc2ccc([N+](=O)[O-])cc2)o1 | 8% | ? | 1% | 2 | -9% | 26
CC1(C)N=C(c2ccccc2)C(c2ccccc2)=N1 | nt | nt | nt | nt | -1% | nt
Cc1ccc(C(=O)N(c2ccccn2)C(C)c2ccco2)cc1C (stereo not drawn) | 6% | 6% | -7% | 18* | 1% | 0
O=C1NC(=S)S/C1=C1\Sc2ccccc2N1CCCS(=O)(=O)O | ? | 2% | 16µM* | -2 | 0% | -3
Cc1ccc(NC(=O)C2CCC(=O)N2)cc1C (stereo not drawn) | 5% | -10% | 6% | -2 | -3% | 1
CCC(C)c1ccc(NC(=O)C2CC3CCC2C3)cc1 (stereo not drawn) | nt | nt | nt | nt | 4% | nt
SMILES | Giardia FBPA inh | Sm TGR block | LmPK inhibitor | CHX counter | Tb PYK inh | Shiga inhibitor
Cc1ccc(NC(=O)CCOc2ccccc2)c(C)c1 | 14% | -12% | 4% | 13* | 0% | 39
COC(=O)c1c(C)[nH]c(C(=O)/C=C/c2ccc(C)cc2)c1C | 1% | 3% | -3% | 1 | 1% | 25
CCOc1ccccc1CNC(=O)c1cnc2sc(N3CCCC3)nn2c1=O | nt | -8% | nt | nt | 6% | nt
CCCc1cc(N2CCOCC2)n2nc(C)c(-c3ccccc3)c2n1 | 4% | 13% | -1% | 18* | 5% | -9
CCS(=O)(=O)C1=NN2C(=N)/C(=C\c3ccc(OC(=O)c4ccco4)cc3)C(=O)N=C2S1 | nt | 35µM* | -9% | -1 | 4% | 0
C=CCN1CCC(=O)C(C(=O)OCC)=C1C(=O)OCC | nt | nt | nt | nt | -8% | nt
CC(C)(C)c1ccc(C(=O)NCC(=O)NCc2ccccn2)cc1 | nt | 5% | nt | nt | 0% | nt
CN(Cc1ccc(Cl)cc1Cl)C(=O)C1CSC2(C)CCC(=O)N12 (stereo not drawn) | nt | nt | nt | nt | 4% | nt
O=C(N/N=C/c1ccc(OC(=O)c2ccco2)cc1)c1ccccn1 | -4% | -1% | -10% | 27* | -6% | 39*
N#Cc1cc2c(nc1SCC(=O)N1CCOCC1)CCCCC2 | 3% | 3% | 1% | 42* | -14% | 101*
CCN1C(=O)NC(=O)/C(=C\c2ccc(N3CCOCC3)cc2OC)C1=O | -11% | 7% | -2% | 67* | nt | 56*
O=C(CCC1N=C2c3ccccc3N=C(SCc3ccccc3Cl)N2C1=O)NCCc1ccccc1 (stereo not drawn) | nt | 3% | nt | nt | 3% | nt
CCOC(=O)c1ccc(N2C(=O)C=CC2=O)cc1 | ? | 0.5µM* | -12% | 7 | 32µM* | -12
O=c1oc2ccccc2cc1-c1nc(-c2cccc(Cl)c2)cs1 | nt | 0% | nt | nt | 2% | nt
O=C(Nc1nccs1)c1ccc2c(=O)n3c(nc2c1)CCCCC3 | -1% | -11% | -8% | 19* | -16% | 98*
O=C(CSc1nc2c(sc3ccccc32)c(=O)n1-c1ccccc1)NCc1ccco1 | 0% | ? | 1% | 30* | -13% | 44
COCCCNC(=O)c1ccc2sc([C@@H]3O[C@H](CO)[C@H](O)[C@H](O)[C@H]3O)nc2c1 | nt | nt | nt | nt | 5% | nt
Cc1ccc(NC(=S)Nc2ccc3cn[nH]c3c2)c(C)c1 | -11% | -7% | 4% | 2 | -4% | 20
Cc1ccccc1OCc1nc(-c2ccc(Br)o2)no1 | -2% | -15% | 1% | 11 | 2% | 60
O=c1[nH]c(=S)[nH]c(O)c1N=Nc1ccc(-c2ccccc2)cc1[N+](=O)[O-] | -3% | ? | -10% | 17* | nt | 58*
COc1ccc(C(=O)NCc2ccc3[nH]c(C)cc3c2)cc1OC | ? | 14µM* | 0% | -1 | -1% | -8
O=C(NCCO)Nc1ccc(Cl)cc1 | 3% | 1% | -1% | 7 | -5% | -7
Cc1cc(C)c(NS(=O)(=O)c2ccc(-c3cnc(C4CC4)o3)cc2)c(C)c1 | nt | -1% | nt | nt | 7% | nt
O=C(N[C@@H](Cc1ccccc1)C(=O)OCc1ccccc1)c1nc[nH]c1C(=O)N1CCc2ccccc2C1 | -16% | 9% | 4% | 18* | -4% | 16
CC(=O)Nc1ccc(S(=O)(=O)N(C)CC(=O)N/N=C/c2cccc(O)c2)cc1 | 9% | 0% | 8% | 1 | 2% | 19
